# Laboratory results as given in ChEMBL document CHEMBL1961873, “Compounds: GSK PKIS; Assays: Nanosyn kinase panel” (2012).
# Columns and labels:
# [1] = molecular target: Sphingosine kinase 1 (Homo sapiens) (UniProt Q9NYA1); conditions: at 1 µM;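 note: mean SPHK1 inhibition value reported from the GSK PKIS kinase panel screen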
# [2] = molecular target: T1, Sphingosine kinase 2 (Homo sapiens) (UniProt Q9NRA0); conditions: at 0.1 µM
# T1 sequence (whole entry): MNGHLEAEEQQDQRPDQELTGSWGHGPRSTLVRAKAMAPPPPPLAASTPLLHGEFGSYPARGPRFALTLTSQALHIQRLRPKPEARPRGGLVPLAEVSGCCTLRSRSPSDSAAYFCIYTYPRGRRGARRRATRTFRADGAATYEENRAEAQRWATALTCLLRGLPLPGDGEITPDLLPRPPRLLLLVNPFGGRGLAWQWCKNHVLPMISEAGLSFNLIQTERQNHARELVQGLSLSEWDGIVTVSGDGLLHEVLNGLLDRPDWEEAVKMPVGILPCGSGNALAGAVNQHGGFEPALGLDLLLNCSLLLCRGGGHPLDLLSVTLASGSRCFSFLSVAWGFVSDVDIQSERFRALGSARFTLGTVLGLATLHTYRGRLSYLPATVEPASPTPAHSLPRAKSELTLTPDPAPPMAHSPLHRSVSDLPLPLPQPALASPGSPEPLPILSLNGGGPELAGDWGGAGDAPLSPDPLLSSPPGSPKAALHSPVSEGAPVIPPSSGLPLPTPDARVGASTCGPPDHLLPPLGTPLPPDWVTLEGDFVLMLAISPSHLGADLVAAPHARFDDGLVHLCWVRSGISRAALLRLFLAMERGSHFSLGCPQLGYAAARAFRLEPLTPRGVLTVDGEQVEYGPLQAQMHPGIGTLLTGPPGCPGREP
# [3] = molecular target: T1, Sphingosine kinase 2 (Homo sapiens); conditions: at 1 µM
# [4] = molecular target: Casein kinase II subunit alpha (Homo sapiens) (UniProt P68400); conditions: at 0.1 µM
# Chain of Casein kinase II subunit alpha (Homo sapiens) (P68400 whole entry, looked up): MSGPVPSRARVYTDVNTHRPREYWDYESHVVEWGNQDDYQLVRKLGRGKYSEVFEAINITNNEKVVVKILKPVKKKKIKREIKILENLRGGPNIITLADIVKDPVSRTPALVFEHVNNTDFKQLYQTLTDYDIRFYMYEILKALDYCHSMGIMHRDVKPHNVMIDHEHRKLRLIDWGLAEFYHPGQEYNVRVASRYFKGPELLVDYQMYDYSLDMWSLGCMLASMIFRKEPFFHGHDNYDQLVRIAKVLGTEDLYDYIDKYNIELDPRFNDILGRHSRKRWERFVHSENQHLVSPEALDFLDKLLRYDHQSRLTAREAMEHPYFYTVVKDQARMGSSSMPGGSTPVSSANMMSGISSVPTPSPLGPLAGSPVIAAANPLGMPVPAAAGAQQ
# [5] = molecular target: Casein kinase II subunit alpha (Homo sapiens) (UniProt P68400); conditions: at 1 µM
# [6] = molecular target: T2, Inhibitor of nuclear factor kappa-B kinase subunit alpha (Homo sapiens) (UniProt O15111); conditions: at 0.1 µM
# T2 sequence (whole entry): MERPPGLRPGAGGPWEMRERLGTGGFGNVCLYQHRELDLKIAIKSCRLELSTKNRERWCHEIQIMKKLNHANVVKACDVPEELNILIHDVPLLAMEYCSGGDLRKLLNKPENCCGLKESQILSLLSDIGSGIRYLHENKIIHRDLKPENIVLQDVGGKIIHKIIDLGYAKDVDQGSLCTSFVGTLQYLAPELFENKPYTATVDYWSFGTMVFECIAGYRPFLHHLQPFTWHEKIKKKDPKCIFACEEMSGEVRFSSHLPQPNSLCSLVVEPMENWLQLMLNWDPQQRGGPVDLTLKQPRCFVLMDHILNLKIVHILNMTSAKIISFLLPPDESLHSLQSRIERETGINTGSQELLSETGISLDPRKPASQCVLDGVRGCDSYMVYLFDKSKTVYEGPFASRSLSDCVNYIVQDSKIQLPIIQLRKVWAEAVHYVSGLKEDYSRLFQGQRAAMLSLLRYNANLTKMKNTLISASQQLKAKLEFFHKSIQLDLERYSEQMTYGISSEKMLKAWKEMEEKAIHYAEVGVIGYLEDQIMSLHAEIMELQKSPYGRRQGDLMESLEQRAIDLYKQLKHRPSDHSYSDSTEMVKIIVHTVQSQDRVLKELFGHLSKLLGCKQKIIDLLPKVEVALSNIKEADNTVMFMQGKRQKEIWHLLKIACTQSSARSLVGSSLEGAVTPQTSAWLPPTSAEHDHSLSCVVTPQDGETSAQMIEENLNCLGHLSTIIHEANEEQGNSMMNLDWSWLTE
# [7] = molecular target: T2, Inhibitor of nuclear factor kappa-B kinase subunit alpha (Homo sapiens); conditions: at 1 µM
# [8] = molecular target: T3, Inhibitor of nuclear factor kappa-B kinase subunit beta (Homo sapiens) (UniProt O14920); conditions: at 0.1 µM
# T3 sequence (whole entry): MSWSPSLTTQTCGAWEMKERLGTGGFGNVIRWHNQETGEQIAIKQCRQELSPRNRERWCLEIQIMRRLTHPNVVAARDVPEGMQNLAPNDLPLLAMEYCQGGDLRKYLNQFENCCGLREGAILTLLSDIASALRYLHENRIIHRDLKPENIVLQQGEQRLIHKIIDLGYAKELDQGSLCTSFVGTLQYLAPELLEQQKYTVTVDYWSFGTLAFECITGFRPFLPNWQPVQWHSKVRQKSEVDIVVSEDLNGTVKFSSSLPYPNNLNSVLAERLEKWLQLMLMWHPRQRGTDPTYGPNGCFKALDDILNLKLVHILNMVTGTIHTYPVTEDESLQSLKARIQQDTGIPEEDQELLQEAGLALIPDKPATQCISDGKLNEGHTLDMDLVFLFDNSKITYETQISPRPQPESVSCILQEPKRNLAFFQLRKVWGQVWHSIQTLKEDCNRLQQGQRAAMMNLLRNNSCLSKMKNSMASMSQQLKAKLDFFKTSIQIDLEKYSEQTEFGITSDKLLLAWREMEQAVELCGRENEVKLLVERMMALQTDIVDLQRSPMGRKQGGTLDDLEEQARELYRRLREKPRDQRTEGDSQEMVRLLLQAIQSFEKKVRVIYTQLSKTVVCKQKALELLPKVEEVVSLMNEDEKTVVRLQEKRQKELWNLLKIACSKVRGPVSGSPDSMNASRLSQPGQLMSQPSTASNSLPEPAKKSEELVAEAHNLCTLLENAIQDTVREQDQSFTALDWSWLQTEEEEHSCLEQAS
# [9] = molecular target: T3, Inhibitor of nuclear factor kappa-B kinase subunit beta (Homo sapiens); conditions: at 1 µM
# [10] = molecular target: T4, Inhibitor of nuclear factor kappa-B kinase subunit epsilon (Homo sapiens) (UniProt Q14164); conditions: at 0.1 µM
# T4 sequence (whole entry): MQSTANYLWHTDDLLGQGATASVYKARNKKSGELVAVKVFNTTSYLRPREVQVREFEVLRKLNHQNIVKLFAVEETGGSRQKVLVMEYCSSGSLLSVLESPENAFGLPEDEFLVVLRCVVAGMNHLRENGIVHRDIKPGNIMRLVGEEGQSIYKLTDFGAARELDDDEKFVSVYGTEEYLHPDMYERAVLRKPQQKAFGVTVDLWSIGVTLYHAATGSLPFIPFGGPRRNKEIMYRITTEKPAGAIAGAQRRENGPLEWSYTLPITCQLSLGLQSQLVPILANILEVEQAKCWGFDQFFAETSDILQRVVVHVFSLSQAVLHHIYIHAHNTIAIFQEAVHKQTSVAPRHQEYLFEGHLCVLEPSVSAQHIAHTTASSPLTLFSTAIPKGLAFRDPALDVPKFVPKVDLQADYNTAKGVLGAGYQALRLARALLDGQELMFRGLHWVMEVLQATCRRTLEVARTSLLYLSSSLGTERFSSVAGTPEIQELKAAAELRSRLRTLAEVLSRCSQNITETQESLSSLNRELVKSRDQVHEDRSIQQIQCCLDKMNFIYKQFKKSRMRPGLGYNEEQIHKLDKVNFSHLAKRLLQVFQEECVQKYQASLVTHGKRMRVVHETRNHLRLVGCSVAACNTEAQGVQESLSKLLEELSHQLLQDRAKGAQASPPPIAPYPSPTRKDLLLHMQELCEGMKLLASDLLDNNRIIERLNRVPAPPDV
# [11] = molecular target: T4, Inhibitor of nuclear factor kappa-B kinase subunit epsilon (Homo sapiens); conditions: at 1 µM
# [12] = molecular target: T5, Serine/threonine-protein kinase Nek1 (Homo sapiens) (UniProt Q96PY6); conditions: at 0.1 µM
# T5 sequence (whole entry): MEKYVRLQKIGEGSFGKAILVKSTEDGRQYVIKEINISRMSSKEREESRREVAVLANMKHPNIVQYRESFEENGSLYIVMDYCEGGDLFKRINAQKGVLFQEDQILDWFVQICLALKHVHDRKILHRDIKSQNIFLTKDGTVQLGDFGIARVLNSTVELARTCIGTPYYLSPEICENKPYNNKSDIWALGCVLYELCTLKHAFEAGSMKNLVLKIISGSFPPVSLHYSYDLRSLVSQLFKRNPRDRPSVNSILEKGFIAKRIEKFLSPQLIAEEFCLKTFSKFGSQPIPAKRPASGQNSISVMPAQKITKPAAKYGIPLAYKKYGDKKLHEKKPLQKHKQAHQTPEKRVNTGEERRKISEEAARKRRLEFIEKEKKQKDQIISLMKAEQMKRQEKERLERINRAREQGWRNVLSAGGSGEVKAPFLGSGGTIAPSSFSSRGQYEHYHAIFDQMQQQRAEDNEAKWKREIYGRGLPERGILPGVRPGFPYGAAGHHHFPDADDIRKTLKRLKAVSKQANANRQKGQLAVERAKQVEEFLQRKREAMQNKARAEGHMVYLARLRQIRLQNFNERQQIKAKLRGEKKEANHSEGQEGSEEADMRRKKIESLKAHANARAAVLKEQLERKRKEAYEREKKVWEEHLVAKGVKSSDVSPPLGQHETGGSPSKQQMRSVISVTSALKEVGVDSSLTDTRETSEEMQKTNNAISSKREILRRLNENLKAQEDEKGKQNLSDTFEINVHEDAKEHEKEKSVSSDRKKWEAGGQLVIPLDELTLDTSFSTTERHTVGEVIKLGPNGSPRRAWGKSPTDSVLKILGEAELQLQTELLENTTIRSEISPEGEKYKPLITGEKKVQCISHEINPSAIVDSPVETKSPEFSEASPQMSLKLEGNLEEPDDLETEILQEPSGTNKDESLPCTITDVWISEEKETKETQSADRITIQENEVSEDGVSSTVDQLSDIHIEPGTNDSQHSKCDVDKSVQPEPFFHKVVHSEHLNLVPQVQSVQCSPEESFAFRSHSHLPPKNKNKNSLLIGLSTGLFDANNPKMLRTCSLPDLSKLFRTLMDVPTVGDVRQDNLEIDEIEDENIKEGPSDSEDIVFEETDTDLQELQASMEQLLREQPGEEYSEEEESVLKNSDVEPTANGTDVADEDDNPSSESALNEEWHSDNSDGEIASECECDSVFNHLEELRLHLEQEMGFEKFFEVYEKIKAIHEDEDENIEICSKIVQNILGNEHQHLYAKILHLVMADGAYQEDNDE
# [13] = molecular target: T5, Serine/threonine-protein kinase Nek1 (Homo sapiens); conditions: at 1 µM
# [14] = molecular target: T6, Serine/threonine-protein kinase Nek2 (Homo sapiens) (UniProt P51955); conditions: at 0.1 µM
# T6 sequence (whole entry): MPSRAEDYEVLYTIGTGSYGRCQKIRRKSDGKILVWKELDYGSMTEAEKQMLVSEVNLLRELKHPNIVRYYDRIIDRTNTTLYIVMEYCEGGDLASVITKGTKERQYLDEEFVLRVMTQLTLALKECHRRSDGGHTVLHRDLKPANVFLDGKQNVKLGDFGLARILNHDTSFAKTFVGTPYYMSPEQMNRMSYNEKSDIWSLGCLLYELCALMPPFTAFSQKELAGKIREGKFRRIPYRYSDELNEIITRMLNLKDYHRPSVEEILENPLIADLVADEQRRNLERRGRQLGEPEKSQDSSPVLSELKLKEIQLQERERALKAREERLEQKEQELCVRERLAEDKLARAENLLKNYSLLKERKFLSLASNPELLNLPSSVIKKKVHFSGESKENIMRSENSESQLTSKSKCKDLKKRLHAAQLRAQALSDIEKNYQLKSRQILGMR
# [15] = molecular target: T6, Serine/threonine-protein kinase Nek2 (Homo sapiens); conditions: at 1 µM
# [16] = molecular target: Serine/threonine-protein kinase Nek6 (Homo sapiens) (UniProt Q9HC98); conditions: at 0.1 µM
# Chain of Serine/threonine-protein kinase Nek6 (Homo sapiens) (Q9HC98 whole entry): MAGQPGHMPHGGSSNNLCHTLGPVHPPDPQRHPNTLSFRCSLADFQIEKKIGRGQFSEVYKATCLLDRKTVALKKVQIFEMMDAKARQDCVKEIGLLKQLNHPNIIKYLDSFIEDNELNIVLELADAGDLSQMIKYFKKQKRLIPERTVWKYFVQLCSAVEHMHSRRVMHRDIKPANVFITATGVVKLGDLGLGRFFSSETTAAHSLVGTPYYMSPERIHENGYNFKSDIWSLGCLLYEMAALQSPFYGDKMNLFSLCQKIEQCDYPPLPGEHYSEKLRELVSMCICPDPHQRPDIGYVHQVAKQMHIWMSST
# [17] = molecular target: Serine/threonine-protein kinase Nek6 (Homo sapiens) (UniProt Q9HC98); conditions: at 1 µM
# [18] = molecular target: Serine/threonine-protein kinase Nek7 (Homo sapiens) (UniProt Q8TDX7); conditions: at 0.1 µM
# Chain of Serine/threonine-protein kinase Nek7 (Homo sapiens) (Q8TDX7 whole entry, looked up): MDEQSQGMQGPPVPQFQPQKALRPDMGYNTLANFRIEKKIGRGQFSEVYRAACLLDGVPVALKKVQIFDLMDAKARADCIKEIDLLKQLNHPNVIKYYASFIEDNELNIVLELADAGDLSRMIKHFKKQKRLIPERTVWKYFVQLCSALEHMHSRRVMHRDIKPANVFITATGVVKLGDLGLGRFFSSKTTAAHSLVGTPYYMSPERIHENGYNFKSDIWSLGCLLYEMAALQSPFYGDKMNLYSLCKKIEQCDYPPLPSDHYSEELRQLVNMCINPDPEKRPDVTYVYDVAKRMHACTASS
# [19] = molecular target: Serine/threonine-protein kinase Nek7 (Homo sapiens) (UniProt Q8TDX7); conditions: at 1 µM
# [20] = molecular target: T7, Serine/threonine-protein kinase Nek9 (Homo sapiens) (UniProt Q8TD19); conditions: at 0.1 µM;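 note: reported value is the mean percent inhibition of NEK9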
# T7 sequence (whole entry): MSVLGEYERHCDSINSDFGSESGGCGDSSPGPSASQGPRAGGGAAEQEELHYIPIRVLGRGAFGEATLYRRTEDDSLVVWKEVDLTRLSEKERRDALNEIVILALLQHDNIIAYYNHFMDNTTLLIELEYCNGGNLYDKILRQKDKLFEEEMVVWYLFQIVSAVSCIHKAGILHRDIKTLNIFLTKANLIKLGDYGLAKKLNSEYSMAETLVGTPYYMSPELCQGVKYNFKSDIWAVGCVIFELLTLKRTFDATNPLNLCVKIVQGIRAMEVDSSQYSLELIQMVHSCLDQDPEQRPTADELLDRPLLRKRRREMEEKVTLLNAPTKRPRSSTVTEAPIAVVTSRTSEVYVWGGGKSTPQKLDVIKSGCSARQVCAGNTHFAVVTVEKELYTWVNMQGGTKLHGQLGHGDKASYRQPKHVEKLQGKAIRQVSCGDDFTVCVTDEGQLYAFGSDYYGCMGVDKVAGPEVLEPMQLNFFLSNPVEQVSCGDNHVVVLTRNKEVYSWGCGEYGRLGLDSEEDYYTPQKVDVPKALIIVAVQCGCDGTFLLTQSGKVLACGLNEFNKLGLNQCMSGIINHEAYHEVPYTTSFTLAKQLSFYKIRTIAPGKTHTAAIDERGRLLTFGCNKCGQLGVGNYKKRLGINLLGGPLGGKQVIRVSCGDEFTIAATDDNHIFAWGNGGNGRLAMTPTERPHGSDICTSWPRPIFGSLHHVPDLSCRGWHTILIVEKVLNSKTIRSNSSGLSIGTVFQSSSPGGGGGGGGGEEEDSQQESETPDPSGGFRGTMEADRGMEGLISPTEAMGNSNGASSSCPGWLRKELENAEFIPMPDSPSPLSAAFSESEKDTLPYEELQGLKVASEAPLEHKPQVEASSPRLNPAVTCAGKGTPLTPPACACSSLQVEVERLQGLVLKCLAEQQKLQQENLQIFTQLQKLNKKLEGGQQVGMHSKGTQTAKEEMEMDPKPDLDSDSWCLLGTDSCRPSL
# Chain of Sphingosine kinase 1 (Homo sapiens) (Q9NYA1 whole entry): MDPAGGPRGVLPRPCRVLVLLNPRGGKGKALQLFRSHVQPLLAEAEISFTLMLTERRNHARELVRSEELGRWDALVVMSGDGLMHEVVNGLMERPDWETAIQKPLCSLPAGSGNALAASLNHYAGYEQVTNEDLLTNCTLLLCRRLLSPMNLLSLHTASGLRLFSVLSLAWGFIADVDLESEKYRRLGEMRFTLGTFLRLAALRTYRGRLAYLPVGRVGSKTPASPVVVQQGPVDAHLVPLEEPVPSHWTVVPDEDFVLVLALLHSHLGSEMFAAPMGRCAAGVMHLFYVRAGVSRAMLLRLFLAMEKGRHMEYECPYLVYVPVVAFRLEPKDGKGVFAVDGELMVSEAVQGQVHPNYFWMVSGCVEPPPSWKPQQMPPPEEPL
smiles,measurement,setting,value
COc1ccc2ncn(-c3cc(O[C@H](C)c4ccccc4C(F)(F)F)c(C(N)=O)s3)c2c1,inhibition,[1],2.4%
same,inhibition,[2],-0.06%
same,inhibition,[3],-2.97%
same,inhibition,[4],-0.88%
same,inhibition,[5],5.02%
same,inhibition,[6],3.24%
same,inhibition,[7],-5.63%
same,inhibition,[8],-5.7%
same,inhibition,[9],1.93%
same,inhibition,[10],-0.98%
same,inhibition,[11],1.28%
same,inhibition,[12],8.29%
same,inhibition,[13],43%
same,inhibition,[14],0.45%
same,inhibition,[15],11.6%
same,inhibition,[16],0.31%
same,inhibition,[17],-2.42%
same,inhibition,[18],1.25%
same,inhibition,[19],0.51%
same,inhibition,[20],35.9%
